Results reported in paper PMC11062922 (Nature Chemical Biology, 2023).

System: PKN3
Details: read-out: Average; hek293t cells; SD, n = 3
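Note: NanoBRET target engagement in HEK293T cells transiently expressing full-length PKN3 with C-terminal NanoLuc, displacement of fluorescent tracer K5 (500 nM), BRET read after 2 h equilibration at 37 °C.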

Row | Compound | IC50 [nM]
1 | Cc1cccc(-c2nc(Nc3ccncc3)c3sccc3n2)n1 [GW869641X] | 1580
2 | Cc1cccc2c(-c3ccncn3)c(-c3ccc(F)cc3)nn12 [GW515532X] | 26700
3 | COc1cccc2c(-c3ccncc3)c(-c3ccc(F)cc3)nn12 [GW468513X] | 910

Same assay, conditions: read-out: Average; hek293t cells; SD, n = 4

Row | Compound | IC50 [nM]
4 | Cl.NCc1ccc(-c2nc(-c3ccc(Cl)c(O)c3)c(-c3ccncc3)[nH]2)cc1 [SB-476429-A] | 243
5 | Fc1ccc(-c2c(-c3ccncc3)[nH]c3cccnc23)cc1 [RO1153853-000] | 2360
6 | CCn1c(-c2nonc2N)nc2c(C#CC(C)(C)O)nc(OCCNC)cc21.Cl [GSK949675A] | 669
7 | Cl.ON=C1CCc2cc(-c3nc(C4CCNCC4)[nH]c3-c3ccncc3)ccc21 [SB-614067-R] | 22900
8 | CCn1c(-c2nonc2N)nc2c(C#CC(C)(C)O)nc(CN3CCCC3)cc21 [GSK1000163A] | 6970
9 | CCn1c(-c2nonc2N)nc2c(C#CC(C)(C)O)nc(OCCN)cc21.CCn1c(-c2nonc2N)nc2c(C#CC(C)(C)O)nc(OCCN)cc21.Cl.Cl [GSK902056A] | 99.2
10 | CCn1c(-c2nonc2N)nc2c(-c3ccccc3)ncc(OCCCN)c21.CCn1c(-c2nonc2N)nc2c(-c3ccccc3)ncc(OCCCN)c21.O=C(O)C(F)(F)F.O=C(O)C(F)(F)F [GSK260205A] | 22.3
11 | LY3009120 | 513
12 | CCn1c(-c2nonc2N)nc2c(C#CC(C)(C)O)nc(OC[C@@H](N)c3ccccc3)cc21 [GSK938890A] | 97.8
13 | CCn1c(-c2nonc2N)nc2c(C#CCN)ncc(OCCCN)c21.O=C(O)C(F)(F)F [GSK561866B] | 7970

Same assay, conditions: read-out: Rep 1; hek293t cells

Row | Compound | IC50 [nM]
14 | Cl.NCc1ccc(-c2nc(-c3ccc(Cl)c(O)c3)c(-c3ccncc3)[nH]2)cc1 [SB-476429-A] | 589
15 | Fc1ccc(-c2c(-c3ccncc3)[nH]c3cccnc23)cc1 [RO1153853-000] | 8030
16 | Cc1cccc(-c2nc(Nc3ccncc3)c3sccc3n2)n1 [GW869641X] | 4190
17 | Cc1cccc2c(-c3ccncn3)c(-c3ccc(F)cc3)nn12 [GW515532X] | 78800
18 | CCn1c(-c2nonc2N)nc2c(C#CC(C)(C)O)nc(OCCNC)cc21.Cl [GSK949675A] | 1950
19 | Cl.ON=C1CCc2cc(-c3nc(C4CCNCC4)[nH]c3-c3ccncc3)ccc21 [SB-614067-R] | 19100
20 | CCn1c(-c2nonc2N)nc2c(C#CC(C)(C)O)nc(CN3CCCC3)cc21 [GSK1000163A] | 11100
21 | CCn1c(-c2nonc2N)nc2c(C#CC(C)(C)O)nc(OCCN)cc21.CCn1c(-c2nonc2N)nc2c(C#CC(C)(C)O)nc(OCCN)cc21.Cl.Cl [GSK902056A] | 234
22 | CCOc1nccc2c1nc(-c1nonc1N)n2CC [SB-737198] | > 50000
23 | CCn1c(-c2nonc2N)nc2c(-c3ccccc3)ncc(OCCCN)c21.CCn1c(-c2nonc2N)nc2c(-c3ccccc3)ncc(OCCCN)c21.O=C(O)C(F)(F)F.O=C(O)C(F)(F)F [GSK260205A] | 73.6
24 | LY3009120 | 538
25 | CCn1c(-c2nonc2N)nc2c(C#CC(C)(C)O)nc(OC[C@@H](N)c3ccccc3)cc21 [GSK938890A] | 310
26 | CCn1c(-c2nonc2N)nc2c(C#CCN)ncc(OCCCN)c21.O=C(O)C(F)(F)F [GSK561866B] | 13000
27 | COc1cccc2c(-c3ccncc3)c(-c3ccc(F)cc3)nn12 [GW468513X] | 2100
